Data on nine molecules can be found in PubChem BioAssay (Tox21).

A short description of assay [1]: qHTS assay to identify small molecule antagonists of the glucocorticoid receptor (GR) signaling pathway - cell viability counter screen (AID 720693). Note: % is set by controls: 0 for no effect and ±100 for the full control effect; nearly all actives have a fitted effect of over 55% in size. For orientation: In qHTS, concentration-response curves come from the screen itself.
Assay [2] in a line: qHTS assay for identifying genotoxic compounds that show differential cytotoxicity against isogenic chicken DT40 cell lines with known DNA damage response pathways - wild type cell line (AID 743012). Note: nearly all actives have a fitted effect of over 60% in size. Note: potency is the fitted concentration of half-maximal effect. The gist of the method: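 Viability by ATP luminescence (CellTiter-Glo, 30 min RT) after 40 h compound treatment at 37 C/5% CO2, using 300 parental DNA repair-proficient DT40 cells per well.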

The nature of assay [3]: qHTS assay for identifying genotoxic compounds that show differential cytotoxicity against isogenic chicken DT40 cell lines with known DNA damage response pathways - Rev3 mutant cell line (AID 743014). Note: nearly all actives have a fitted effect of over 55% in size. Note: potency is the fitted concentration of half-maximal effect.
The nature of assay [4]: qHTS assay to identify small molecule antagonists of the androgen receptor (AR) signaling pathway - cell viability counter screen (AID 743033; note: nearly all actives have a fitted effect of over 45% in size; note: potency is the fitted concentration of half-maximal effect).
A short description of assay [5]: qHTS assay to identify small molecule antagonists of the androgen receptor (AR) signaling pathway using the MDA cell line - cell viability counter screen (AID 743041; note: % is set by controls: 0 for no effect and ±100 for the full control effect; nearly all actives have a fitted effect of over 45% in size). In short, it runs like this: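 Cytotoxicity counter screen: MDA-kb2 AR-luc cells, compound + R1881, 16 h, 37C, 0% CO2; CellTiter-Fluor added at 15.5 h, fluorescence read after 30 min.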
Assay [6] is described as follows: qHTS assay to identify small molecule antagonists of the thyroid receptor (TR) signaling pathway - cell viability counter screen (AID 743064). Note: nearly all actives have a fitted effect of over 50% in size. Note: potency is the fitted concentration of half-maximal effect. In short, it runs like this: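 In rat pituitary GH3.TRE-Luc reporter cells co-exposed to compound and 1 nM T3 for 23.5 h, cytotoxicity was assessed with CellTiter-Fluor in the same wells, read by fluorescence.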
Assay [7] has as its system thyroid hormone receptor (rat, GH3 cells). Description: qHTS assay to identify small molecule agonists of the thyroid receptor (TR) signaling pathway (AID 743066; calls by dose curve; note: % is set by controls: 0 for no effect and ±100 for the full control effect).
A short description of assay [8]: qHTS assay to identify small molecule antagonists of the estrogen receptor alpha (ER-alpha) signaling pathway - cell viability counter screen (AID 743074; calls by dose curve;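 note: HEK293 cells carrying ER-alpha-UAS-bla reporter stimulated with 17beta-estradiol; nearly all actives have a fitted effect of over 45% in size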; note: potency is the fitted concentration of half-maximal effect).
Assay [9] can be described thus: qHTS assay to identify small molecule antagonists of the estrogen receptor alpha (ER-alpha) signaling pathway using the BG1 cell line - cell viability counter screen (AID 743081).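 Note: compound given together with 17beta-estradiol as the ER stimulus; nearly all actives have a fitted effect of over 45% in size.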 Note: potency is the fitted concentration of half-maximal effect.
Another assay concerns the target Aromatase (Homo sapiens) (UniProt P11511). Description: qHTS assay to identify aromatase inhibitors (AID 743083). Note: nearly all actives have a fitted effect of over 55% in size. Note: potency is the fitted concentration of half-maximal effect.
In assay [10] the target is Estrogen receptor (Homo sapiens) (UniProt P03372). Description: qHTS assay to identify small molecule antagonists of the estrogen receptor alpha (ER-alpha) signaling pathway (AID 743069; active = well fitted curve in the direction sought with a large enough effect in the signal ratio in the repeat runs, not every such curve was filed as active; the % refers to the signal ratio; note: % is set by controls: 0 for no effect and ±100 for the full control effect). The gist of the method:
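Beta-lactamase FRET fluorescence is read after 2 hr at room temperature with LiveBLAzer B/G substrate. Before that, ER-alpha-bla HEK293 cells sit 4 hr after plating, then receive compound plus 17beta-estradiol and incubate 18 hr at 37C.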

For assay [11] the target is unchanged. Description: qHTS assay to identify small molecule agonists of the estrogen receptor alpha (ER-alpha) signaling pathway (AID 743075; calls by dose curve;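 note: HEK293 GripTite cells with ER-alpha and UAS-driven beta-lactamase reporter; % is set by controls: 0 for no effect and ±100 for the full control effect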).
A short description of assay [12]: qHTS assay to identify small molecule antagonists of the estrogen receptor alpha (ER-alpha) signaling pathway using the BG1 cell line (AID 743080; calls by dose curve;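 note: BG1 cells stimulated with 17beta-estradiol alongside compound; nearly all actives have a fitted effect of over 25% in size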; note: potency is the fitted concentration of half-maximal effect). The gist of the method: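 Luciferase inhibition measured with ONE-Glo after 30 min at RT in BG1Luc4E2 cells given test compounds and 17beta-estradiol for 21.5 h at 37 C; CellTiter-Fluor viability read in the same wells beforehand.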

The target of assay [13] is Estrogen receptor (Homo sapiens) (UniProt P03372). Description: qHTS assay to identify small molecule agonists of the estrogen receptor alpha (ER-alpha) signaling pathway using the BG1 cell line (AID 743079). Note: % is set by controls: 0 for no effect and ±100 for the full control effect; nearly all actives have a fitted effect of over 20% in size.
A short description of assay [14]: qHTS assay to identify small molecule antagonists of the thyroid receptor (TR) signaling pathway (AID 743065). Note: nearly all actives have a fitted effect of over 55% in size. Note: potency is the fitted concentration of half-maximal effect. The gist of the method: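 GH3.TRE-Luc rat pituitary cells (two TREs driving luciferase) were dosed with compound, then stimulated with 1 nM T3 (final) for 23.5 h at 37 C. ONE-Glo luminescence was the read-out, with CellTiter-Fluor fluorescence as the cytotoxicity counter-screen.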

The target of assay [15] is Androgen receptor (Homo sapiens) (UniProt P10275). Description: qHTS assay to identify small molecule agonists of the androgen receptor (AR) signaling pathway using the MDA cell line (AID 743040; note: % is set by controls: 0 for no effect and ±100 for the full control effect; nearly all actives have a fitted effect of over 20% in size). Conditions: MDA-kb2 AR-luc cells, MMTV luciferase, 16 h, stronger effect = higher value. The gist of the method: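 Luciferase read-out, ONE-Glo, 30 min RT. Cells: MDA-kb2 AR-luc, MMTV promoter with AR and GR response elements. Compound exposure 16 h, 37C, 0% CO2, after 5 h pre-incubation. qHTS agonist mode.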

Assay [16] has the same target. Description: qHTS assay to identify small molecule antagonists of the androgen receptor (AR) signaling pathway using the MDA cell line (AID 743042). The gist of the method: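 MDA-kb2 breast carcinoma cells carrying MMTV-luciferase (AR/GR responsive) were co-treated with compounds and the agonist R1881 for 16 h at 37C. Inhibition read as ONE-Glo luminescence; CellTiter-Fluor fluorescence measured in parallel for cytotoxicity.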

Where “and” joins values, the source holds several entries; their conditions need not be identical. Identical values can stand only once. Records with an inconclusive call do not appear. More than one record can exist for a structure, and the calls need not agree. Calls of active or inactive are those of the source. Unless noted, calls come from the whole dose curve; as a rule, active = well fitted curve in the direction sought with a large enough effect in the repeat runs; inconclusive = weak or mixed curves; inactive = no such curve, though single readings can be large; an effect the other way counts as inactive or inconclusive.

Chain of Androgen receptor (Homo sapiens) (P10275 whole entry, looked up): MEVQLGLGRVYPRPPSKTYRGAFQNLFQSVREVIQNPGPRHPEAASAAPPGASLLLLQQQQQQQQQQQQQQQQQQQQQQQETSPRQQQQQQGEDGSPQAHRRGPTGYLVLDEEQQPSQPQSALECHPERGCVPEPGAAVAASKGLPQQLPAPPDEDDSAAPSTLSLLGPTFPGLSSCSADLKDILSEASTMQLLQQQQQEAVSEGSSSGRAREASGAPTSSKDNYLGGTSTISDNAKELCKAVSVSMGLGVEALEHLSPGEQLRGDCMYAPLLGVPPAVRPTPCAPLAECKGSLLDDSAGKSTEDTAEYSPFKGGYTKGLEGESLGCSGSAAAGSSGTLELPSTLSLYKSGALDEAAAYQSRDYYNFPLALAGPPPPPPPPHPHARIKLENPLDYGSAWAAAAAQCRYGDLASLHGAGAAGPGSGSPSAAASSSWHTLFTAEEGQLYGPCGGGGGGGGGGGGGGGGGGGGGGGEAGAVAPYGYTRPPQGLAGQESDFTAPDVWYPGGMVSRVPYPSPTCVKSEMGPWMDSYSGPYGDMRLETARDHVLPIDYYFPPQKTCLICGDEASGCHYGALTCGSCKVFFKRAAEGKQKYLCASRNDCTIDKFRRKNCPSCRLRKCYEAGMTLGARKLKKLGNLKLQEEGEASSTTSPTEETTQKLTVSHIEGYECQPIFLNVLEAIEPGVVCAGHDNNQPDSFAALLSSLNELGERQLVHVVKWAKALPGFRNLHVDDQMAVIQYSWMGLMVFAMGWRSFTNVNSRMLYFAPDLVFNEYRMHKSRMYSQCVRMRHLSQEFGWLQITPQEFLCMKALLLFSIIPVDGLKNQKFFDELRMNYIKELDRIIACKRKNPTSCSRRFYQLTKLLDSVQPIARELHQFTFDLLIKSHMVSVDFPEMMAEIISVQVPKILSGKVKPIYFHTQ
Chain of Aromatase (Homo sapiens) (P11511 whole entry, looked up): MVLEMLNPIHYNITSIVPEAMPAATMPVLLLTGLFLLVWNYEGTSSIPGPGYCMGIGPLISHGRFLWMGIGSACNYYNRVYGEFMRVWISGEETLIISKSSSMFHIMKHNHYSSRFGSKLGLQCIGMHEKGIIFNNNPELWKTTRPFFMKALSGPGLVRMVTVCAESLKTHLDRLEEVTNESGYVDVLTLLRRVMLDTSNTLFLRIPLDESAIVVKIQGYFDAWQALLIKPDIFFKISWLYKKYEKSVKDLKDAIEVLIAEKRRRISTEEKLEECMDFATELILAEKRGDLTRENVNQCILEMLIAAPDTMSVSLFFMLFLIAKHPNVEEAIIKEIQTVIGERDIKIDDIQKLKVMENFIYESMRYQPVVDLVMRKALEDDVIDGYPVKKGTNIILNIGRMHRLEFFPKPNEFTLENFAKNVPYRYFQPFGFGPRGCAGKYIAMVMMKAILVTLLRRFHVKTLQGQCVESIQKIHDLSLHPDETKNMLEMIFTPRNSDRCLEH
Chain of Estrogen receptor (Homo sapiens) (P03372 whole entry, looked up): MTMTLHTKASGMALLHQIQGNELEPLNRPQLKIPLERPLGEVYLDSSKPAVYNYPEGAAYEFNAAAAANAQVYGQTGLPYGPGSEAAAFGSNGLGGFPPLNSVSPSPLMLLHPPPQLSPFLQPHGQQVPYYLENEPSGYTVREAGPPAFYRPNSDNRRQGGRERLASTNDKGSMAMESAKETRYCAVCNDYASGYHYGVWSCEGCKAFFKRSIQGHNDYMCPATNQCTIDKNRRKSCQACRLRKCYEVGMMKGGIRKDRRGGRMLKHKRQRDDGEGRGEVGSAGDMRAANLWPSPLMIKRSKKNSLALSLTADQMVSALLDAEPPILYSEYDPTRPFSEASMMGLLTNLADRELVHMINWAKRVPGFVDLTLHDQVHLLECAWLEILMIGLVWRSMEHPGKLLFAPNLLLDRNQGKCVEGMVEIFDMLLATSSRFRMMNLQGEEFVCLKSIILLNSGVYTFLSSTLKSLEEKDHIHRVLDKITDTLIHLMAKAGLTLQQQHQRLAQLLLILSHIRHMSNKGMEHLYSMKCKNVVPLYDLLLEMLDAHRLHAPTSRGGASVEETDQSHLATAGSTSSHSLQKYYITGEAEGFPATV

On to `CCCCCc1cc(O)cc(O)c1`, for which the Potency result in [1], in assay [2], in [3], in [4], in assay [5] and in assay [6] was “inactive” throughout. Moreover, the Potency entry (in assay [7]; in [8]; in assay [9]; with Aromatase (Homo sapiens)) was “inactive” in each case.

For the molecule `CCOc1cc(Oc2ccc(C(F)(F)F)cc2Cl)ccc1[N+](=O)[O-]`, the Potency entry in [1], in assay [3], in assay [4], in assay [5], in [7] and in [10] was “inactive” throughout. The Potency entry (in assay [8]; in [11]; in assay [9]; with Aromatase (Homo sapiens)) was “inactive” each time. Besides, the Potency is 54.5 µM (active) in [2] and 31 µM (active) in assay [12].

On to `ClC1C(Cl)C(Cl)C(Cl)C(Cl)C1Cl` (centres undefined), for which the Potency entry in assay [1], in assay [4], in assay [5], in [6], in assay [7] and in [8] was “inactive” in each case. Also, in assay [9], the Potency result was “inactive”. Moreover, the Potency result in [2] was “inactive and 54.5 µM (active)”; in assay [3], “inactive and 48.6 µM (active) and 24.3 µM (active)”; with Aromatase (Homo sapiens) it was “inactive and 54.5 µM (active)”.

Consider `CCC(C)c1cc([N+](=O)[O-])cc([N+](=O)[O-])c1O` (centres undefined), for which the Potency result in assay [1], in [7], in [8], in assay [11], in assay [13] and in assay [12] was “inactive” each time. Besides, the Potency entry in assay [2] is “inactive and 27.3 µM (active)”; in assay [3], “inactive and 30.6 µM (active)”; in assay [4], “inactive and 19.5 µM (active)”; in [6], 27.3 µM (active); in [9] it was “inactive and 4.86 µM (active)”; in the assay with Aromatase (Homo sapiens) it was “inactive and 30.6 µM (active)”.

On to `Oc1cc(Cl)ccc1Oc1ccc(Cl)cc1Cl`, for which the Potency is 7.02 µM (active) in assay [2]; 11.4 µM (active) in [3]; 11.5 µM (active) in assay [6]; 8.84 µM (active) in assay [14]; “inactive and 11.2 µM (active)” in assay [8]; “inactive and 24.8 µM (active)” in the assay with Aromatase (Homo sapiens). The Potency entry in assay [4], in [5], in assay [7] and in assay [9] was “inactive” each time.

As for `O=C(O)C(F)(F)C(F)(F)C(F)(F)C(F)(F)C(F)(F)C(F)(F)C(F)(F)F`, the Potency result in [1], in assay [2], in assay [3], in assay [4], in assay [5] and in assay [6] was “inactive” in each case. The Potency entry (in assay [14]; in assay [7]; in assay [8]; in [9]; with Aromatase (Homo sapiens)) was “inactive” each time.

Take `N#Cc1cc(Br)c(O)c(Br)c1`: the Potency result in assay [1], in assay [5], in assay [6], in [7], in [8] and in assay [11] was “inactive” each time. For the same molecule, the Potency entry (in assay [9]; with Aromatase (Homo sapiens)) was “inactive” throughout. For the same molecule, the activity change in assay [15] (activity change: at 70.3 µM (top of the series)) was -6.84% (active); in assay [15] (at 70.3 µM (top of the series)), -3.58% (inactive). Besides, the Potency in [16] was 61.1 µM (active); in assay [14], 68.5 µM (active); in assay [12] it was 68.5 µM (active) and 52.5 µM (active).

Consider `Oc1ccc(-c2ccccc2)cc1`, for which the Potency result in [1], in [2], in [4], in assay [5], in assay [7] and in [10] was “inactive” in each case. Moreover, the Potency entry (in [8]; in [9]; in the assay with Aromatase (Homo sapiens)) was “inactive” in each case. For the same molecule, the Potency in [3] is 60.3 µM (active).

As to `CCOP(=S)(OCC)O/N=C(\C#N)c1ccccc1`, the Potency entry in assay [1], in assay [2], in assay [3], in assay [4], in assay [5] and in [6] was “inactive” throughout. Moreover, the Potency entry (in assay [14]; in assay [7]; in [8]; in [9]; with Aromatase (Homo sapiens)) was “inactive” each time.
